# Measurements from PubChem BioAssay (NCATS).
# Inconclusive results are not listed. Entries that show only a call come without a potency. Calls of active or inactive are those of the source. Unless noted, calls follow the shape of the full dose curve.
# Legend:
# [1] = qHTS for Inhibitors of the Functional Ribonucleoprotein Complex (vRNP) of Lassa (LASV) Arenavirus: LASV Primary Screen - GLuc reporter signal (AID 1347082; calls by dose curve; tested in HEK293 reporter line; also: nearly all actives have a fitted effect of over 60% in size; also: potency is read from the fitted curve at half-maximal effect)
# [2] = qHTS for Inhibitors of the Functional Ribonucleoprotein Complex (vRNP) of Lassa (LASV) Arenavirus: Viability assay - alamar blue signal for LASV Primary Screen (AID 1347083; calls by dose curve; tested in HEK293 reporter line; also: nearly all actives have a fitted effect of over 80% in size; also: potency is read from the fitted curve at half-maximal effect)
# [3] = qHTS for Inhibitors of the Functional Ribonucleoprotein Complex (vRNP) of Lymphocytic Choriomeningitis Arenaviruses (LCMV): Viability assay - alamar blue signal for LCMV Primary Screen (AID 1347085; calls by dose curve; tested in HEK293 reporter line; also: nearly all actives have a fitted effect of over 80% in size; also: potency is read from the fitted curve at half-maximal effect)
# [4] = target: Nucleoprotein (Lymphocytic choriomeningitis virus (strain Armstrong)) (UniProt P09992); experiment: qHTS for Inhibitors of the Functional Ribonucleoprotein Complex (vRNP) of Lymphocytic Choriomeningitis Arenaviruses (LCMV): LCMV Primary Screen - GLuc reporter signal (AID 1347086); also: nearly all actives have a fitted effect of over 70% in size; also: potency is read from the fitted curve at half-maximal effect
# Nucleoprotein (Lymphocytic choriomeningitis virus (strain Armstrong)), sequence (P09992 whole entry, looked up): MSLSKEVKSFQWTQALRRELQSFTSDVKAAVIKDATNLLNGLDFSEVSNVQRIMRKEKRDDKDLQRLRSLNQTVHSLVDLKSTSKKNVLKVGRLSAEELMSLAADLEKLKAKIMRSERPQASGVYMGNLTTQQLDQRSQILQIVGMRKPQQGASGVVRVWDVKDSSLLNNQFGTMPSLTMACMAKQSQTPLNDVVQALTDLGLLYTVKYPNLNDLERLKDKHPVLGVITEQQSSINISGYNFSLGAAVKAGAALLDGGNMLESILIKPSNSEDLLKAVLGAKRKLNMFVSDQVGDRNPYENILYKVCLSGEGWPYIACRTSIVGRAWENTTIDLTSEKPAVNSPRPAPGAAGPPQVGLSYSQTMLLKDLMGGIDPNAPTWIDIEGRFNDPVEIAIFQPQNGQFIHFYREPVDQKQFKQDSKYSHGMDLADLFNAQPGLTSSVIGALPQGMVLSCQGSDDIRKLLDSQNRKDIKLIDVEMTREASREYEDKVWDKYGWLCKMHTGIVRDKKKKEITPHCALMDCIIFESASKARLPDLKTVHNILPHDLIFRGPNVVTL
# [5] = Cytotoxicity counterscreen for inhibitors of SARS-CoV-2 cell entry (AID 1645845); also: nearly all actives have a fitted effect of over 50% in size
# Procedure, shortened: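 ATP-content luminescence (ATPLite 1step, 15 min RT) read after 48 h compound exposure of Expi293F cells stably expressing human ACE2; normalized to cells-only wells and media-only wells.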
# [6] = target: Cytochrome P450 2C9 (Homo sapiens) (UniProt P11712); experiment: qHTS Assay for Inhibitors and Substrates of Cytochrome P450 2C9 (AID 883; active = well fitted curve in the direction sought with a large enough effect; an effect the other way counts as inactive or inconclusive; also: potency is read from the fitted curve at half-maximal effect; nearly all actives have a fitted effect of over 60% in size)
# Cytochrome P450 2C9 (Homo sapiens), sequence (P11712 whole entry, looked up): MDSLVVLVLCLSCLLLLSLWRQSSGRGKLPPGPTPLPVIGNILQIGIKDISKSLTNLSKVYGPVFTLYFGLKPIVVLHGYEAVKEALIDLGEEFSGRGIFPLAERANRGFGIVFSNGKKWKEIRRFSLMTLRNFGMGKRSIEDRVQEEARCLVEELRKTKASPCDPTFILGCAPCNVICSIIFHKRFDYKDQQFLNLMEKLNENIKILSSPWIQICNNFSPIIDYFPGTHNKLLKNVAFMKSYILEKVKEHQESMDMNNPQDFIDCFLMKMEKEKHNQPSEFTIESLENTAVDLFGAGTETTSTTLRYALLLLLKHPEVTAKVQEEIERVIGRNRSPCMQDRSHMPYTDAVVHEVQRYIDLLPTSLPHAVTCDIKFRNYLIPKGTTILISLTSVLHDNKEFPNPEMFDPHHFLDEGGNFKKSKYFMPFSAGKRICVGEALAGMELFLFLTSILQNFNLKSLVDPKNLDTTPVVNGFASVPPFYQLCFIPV
# Procedure, shortened: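 Luminescent read-out of deoxyluciferin hydroxylation, normalized to 57uM sulphaphenazole (AC100). Reaction: 10nM enzyme, 100uM Luciferin-H (equal to KM), 25mM KPO4, 10 min compound preincubation, then 60 min with NADPH regeneration, both at 37C.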
# [7] = target: Cytochrome P450 3A4 (Homo sapiens) (UniProt P08684); experiment: qHTS Assay for Activators of Cytochrome P450 3A4 (AID 885; active = well fitted curve in the direction sought with a large enough effect; an effect the other way counts as inactive or inconclusive; also: nearly all actives have a fitted effect of over 65% in size)
# Cytochrome P450 3A4 (Homo sapiens), sequence (P08684 whole entry, looked up): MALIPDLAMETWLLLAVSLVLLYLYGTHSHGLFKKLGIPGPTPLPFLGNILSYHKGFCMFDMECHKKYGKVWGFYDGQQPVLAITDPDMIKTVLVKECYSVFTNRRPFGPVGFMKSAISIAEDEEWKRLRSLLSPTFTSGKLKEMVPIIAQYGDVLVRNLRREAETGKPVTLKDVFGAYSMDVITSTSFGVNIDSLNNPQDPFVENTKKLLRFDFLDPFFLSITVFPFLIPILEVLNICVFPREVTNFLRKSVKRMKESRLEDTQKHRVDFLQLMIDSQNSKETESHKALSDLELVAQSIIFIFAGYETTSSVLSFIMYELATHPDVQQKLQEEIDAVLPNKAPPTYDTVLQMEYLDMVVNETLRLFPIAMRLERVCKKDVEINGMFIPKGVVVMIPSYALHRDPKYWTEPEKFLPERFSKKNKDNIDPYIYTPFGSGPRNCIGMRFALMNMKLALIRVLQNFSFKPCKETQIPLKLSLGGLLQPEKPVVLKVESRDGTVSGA
# Procedure, shortened: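 Activators are scored by enhanced luminescence from CYP3A4 conversion of luciferin-PPXE (25uM, equal to KM) to luciferin, after 60 min at RT with an NADPH-regenerating system.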
# [8] = Confirmatory qHTS to identify inhibitors of SARS-CoV-2 cell entry (AID 1645844); also: potency is read from the fitted curve at half-maximal effect; nearly all actives have a fitted effect of over 45% in size
# Procedure, shortened: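 Luminescence entry read-out after 48 h: spike-pseudotyped MLV particles (Wuhan-Hu-1, 19-aa C-terminal truncation) added to compound-pretreated (1 h) HEK293-ACE2 cells; Data were normalised to bald PP and spike PP wells.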
# [9] = Primary qHTS to identify inhibitors of SARS-CoV-2 cell entry (AID 1645846); settings: activity change, negative = inhibition: at 57.1 µM (top of the series) unless noted; also: nearly all actives have a fitted effect of over 45% in size; also: potency is read from the fitted curve at half-maximal effect
# Procedure, shortened: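 Using luciferase-reporting pseudoviruses carrying Wuhan-Hu-1 spike, the screen tracks entry into stably ACE2-expressing cells over 48 hr. Activity is expressed relative to spike particles versus particles lacking any fusion protein.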
# [10] = VSVG counterscreen qHTS to identify inhibitors of SARS-CoV-2 cell entry (AID 1645847); also: potency is read from the fitted curve at half-maximal effect; nearly all actives have a fitted effect of over 65% in size
# Procedure, shortened: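 Entry of VSV-G pseudotyped particles into human ACE2-expressing HEK293 cells was measured by luciferase luminescence 48 h after infection, with compound added 1 h beforehand.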
structure (smiles),measurement,setting,value
C[C@]12CC[C@@H]3c4ccc(O)cc4C[C@@H](CCCCCCCCCS(=O)CCCC(F)(F)C(F)(F)F)[C@H]3[C@H]1CC[C@H]2O (stereo partly specified),Potency,[1],inactive
same,Potency,[2],inactive
same,Potency,[3],inactive
same,Potency,[4],inactive
same,Potency,[5],inactive
CC(C)(F)C[C@H](N[C@@H](c1ccc(-c2ccc(S(C)(=O)=O)cc2)cc1)C(F)(F)F)C(=O)NC1(C#N)CC1,Potency,[1],inactive
same,Potency,[2],inactive
same,Potency,[3],inactive
same,Potency,[4],inactive
same,Potency,[5],inactive
CC(C)[C@H](CO)Nc1nc(Nc2cccc(Cl)c2)c2ncn(C(C)C)c2n1,Potency,[6],7.94 µM (active)
same,Potency,[7],inactive
same,Potency,[1],inactive
same,Potency,[2],inactive
same,Potency,[3],inactive
same,Potency,[4],inactive
same,Potency,[8],8.57 µM (active)
same,Potency,[9],7.94 µM (active)
same,Potency,[10],8.57 µM (active)
C#CCN(C)CC1=Cc2ccccc2Oc2ccccc21,Potency,[1],inactive
same,Potency,[2],inactive
same,Potency,[3],inactive
same,Potency,[4],inactive
same,Potency,[5],inactive
same,"activity change, negative = inhibition",[9],1.65%
C[C@H](c1ccc(F)cc1CCCC(=O)O)N(c1cc(F)ccc1F)S(=O)(=O)c1ccc(Cl)cc1,Potency,[1],inactive
same,Potency,[2],inactive
same,Potency,[3],inactive
same,Potency,[4],inactive
same,Potency,[5],inactive
O=C1CN2Cc3c(ccc(Cl)c3Cl)N=C2N1,Potency,[1],inactive
same,Potency,[2],inactive
same,Potency,[3],inactive
same,Potency,[4],inactive
same,Potency,[5],inactive
O=c1ncn2nc(Sc3ccc(F)cc3F)ccc2c1-c1c(Cl)cccc1Cl,Potency,[1],inactive
same,Potency,[2],inactive
same,Potency,[3],inactive
same,Potency,[4],inactive
same,Potency,[5],inactive
Nc1nccc(-c2ccc3noc(-c4ccc(Cl)cc4)c3c2)n1,Potency,[1],2.43 µM (active)
same,Potency,[2],7.69 µM (active)
same,Potency,[3],6.85 µM (active)
same,Potency,[4],4.85 µM (active)
same,Potency,[5],inactive
COc1ccc(S(=O)(=O)Nc2cc(-c3c(O)ccc4ccccc34)c(O)c3ccccc23)cc1,Potency,[1],inactive
same,Potency,[2],inactive
same,Potency,[3],inactive
same,Potency,[4],inactive
same,Potency,[5],inactive
Cc1ccc(C(C)(O)c2nc3ccccc3s2)c(C)c1 (stereo unspecified),Potency,[1],inactive
same,Potency,[2],inactive
same,Potency,[3],inactive
same,Potency,[4],inactive
same,Potency,[5],inactive
COc1ccc(C(=O)CC2(O)C(=O)Nc3c(Cl)ccc(Cl)c32)cc1 (stereo unspecified),Potency,[1],24.3 µM (active)
same,Potency,[2],1.53 µM (active)
same,Potency,[3],0.432 µM (active)
same,Potency,[4],2.73 µM (active)
same,Potency,[5],inactive
Cn1cnc2c(F)c(Nc3ccc(Br)cc3F)c(C(=O)NOCCO)cc21,Potency,[1],inactive
same,Potency,[2],inactive
same,Potency,[3],inactive
same,Potency,[4],inactive
same,Potency,[5],inactive
same,"activity change, negative = inhibition",[9],-25.1%
CCOC(=O)C=C[C@H](C[C@@H]1CCNC1=O)NC(=O)[C@@H](CC(=O)[C@@H](NC(=O)c1cc(C)on1)C(C)C)Cc1ccc(F)cc1,Potency,[1],inactive
same,Potency,[2],inactive
same,Potency,[3],inactive
same,Potency,[4],inactive
same,Potency,[5],inactive
O=S(=O)(O)c1ccc2cc(N=Nc3cc(S(=O)(=O)O)c4cccnc4c3O)ccc2c1,Potency,[1],inactive
same,Potency,[2],inactive
same,Potency,[3],inactive
same,Potency,[4],inactive
same,Potency,[5],inactive
